# In the library only some 3.5% were active in any assay of this set; here they are far more common.
# MITF inh: MITF inhibitors, primary screen, biochemical, AlphaScreen, human; AlphaScreen MITF homodimerization, bead proximity signal; Microphthalmia-associated transcription factor (Homo sapiens), O75030; inhibition, % at 2.6 µM; 0.91% of 650,000 active; in the data active = inhibition above about 50%;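 also: 0% = vehicle wells with protein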
# GPR151 activ: activators of human GPR151, primary screen, cell-based, PathHunter beta-arrestin, luminescence | PathHunter beta-arrestin GPR151 cells | 1% of 650,000 active | activation, % at 11.2 µM | G-protein coupled receptor 151 (Homo sapiens), Q8TDV0 | AID 1508602, 2020; in the data active = activation above about 4.9%;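 also: 0% = median of compound wells and 100% = cells with positive control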
# Target sequence (Q8TDV0 whole entry, looked up): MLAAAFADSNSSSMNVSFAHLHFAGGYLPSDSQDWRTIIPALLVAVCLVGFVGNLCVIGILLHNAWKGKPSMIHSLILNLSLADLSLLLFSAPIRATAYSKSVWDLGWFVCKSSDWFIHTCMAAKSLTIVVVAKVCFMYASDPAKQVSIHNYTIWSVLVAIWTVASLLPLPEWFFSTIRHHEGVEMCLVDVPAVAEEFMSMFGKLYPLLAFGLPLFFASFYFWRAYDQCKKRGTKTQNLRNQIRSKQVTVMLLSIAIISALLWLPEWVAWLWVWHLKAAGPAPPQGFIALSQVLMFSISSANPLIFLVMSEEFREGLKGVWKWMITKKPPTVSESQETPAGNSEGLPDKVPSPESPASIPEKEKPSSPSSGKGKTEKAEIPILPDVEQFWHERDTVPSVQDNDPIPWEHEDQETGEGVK
# FBW7 activator: FBW7 E3 ligase activators, primary screen, biochemical, AlphaScreen, human; F-box/WD repeat-containing protein 7 (Homo sapiens), Q969H0; AlphaScreen FBW7–phospho-cyclin E peptide binding, activator screen; normalized activity (activation), % at 26.1 µM; 0.13% of 650,000 active; in the data active = normalized activity above about 1.9%;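 also: purified mutant Fbw7 with reduced substrate affinity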
# TEAD-YAP inh: TEAD-YAP interaction inhibition, primary screen, TEAD-YAP interaction inhibitor project, luminescence, HEK-TIYL cells | TEAD-Gal4/YAP UAS-luciferase luminescence | inhibition, % at 9.12 µM | 1.4% of 640,000 active | AID 1259422, 2018; in the data active = inhibition above about 32%;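 also: 0% = median of test compound wells and 100% = reference inhibitor wells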
# MITF inh conf: MITF inhibitors, retest of hits, confirmation, biochemical, AlphaScreen, triplicate | shares compounds with MITF inh | 16% of 4,700 active | inhibition, % at 2.6 µM | AID 1259372, 2018 | AlphaScreen MITF homodimerization, biotin/His-MITF beads;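 active = inhibition above a cutoff derived from the DMSO control wells, cut at about 28% in these data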;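 also: 0% = MITF dimer wells with DMSO only; inhibitors lower the bead chemiluminescence by keeping MITF from dimerizing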
# AS interf ctr: AlphaScreen optical interference compounds, counter-screen for MITF inhibitor project, biochemical, triplicate; 7.6% of 4,700 active; inhibition, % at 2.6 µM; LysRS AlphaScreen counterscreen, signal interference; shares compounds with MITF inh;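 active = inhibition above a cutoff derived from the DMSO control wells, cut at about 30% in these data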
# * = called active by the depositor; . = no result given.
SMILES,MITF inh,GPR151 activ,FBW7 activator,TEAD-YAP inh,MITF inh conf,AS interf ctr
COc1ccccc1C1(O)CC2CCC(C1)N2C(=O)c1cccnc1 (configuration not stated),73*,-1,0,10,8,16
O=C(NC(c1ccc(Cl)cc1)c1ccsc1)C1CCN(C(=O)N2CCOCC2)CC1 (configuration not stated),-5,-1,1,-6,.,.
O=C(Nc1noc2ccccc12)c1cccc(F)c1,-4,-4,0,-17,.,.
O=[N+]([O-])c1ccc(Sc2n[nH]c(-c3ccncc3)n2)nc1,5,0,0,5,.,.
Cc1cccc(Cn2c(NCCN(C)C)nc3c2c(=O)[nH]c(=O)n3C)c1,5,1,0,6,.,.
O=C(CSc1ccc(-c2ccccn2)nn1)c1ccccc1,53*,0,-2,-44,88*,100*
O=C(Cn1nc(-c2ccc3c(c2)OCCO3)ccc1=O)Nc1ccccc1-c1ccccc1,72*,0,0,5,9,10
CCOC(=O)/C(=C\C=C\N(C(C)C)C(C)C)C(C)=O,-7,0,0,3,.,.
CC1Cc2ccccc2CNC12CCCCC2 (configuration not stated),2,0,0,-9,.,.
CCCNc1cc(N2CCCC2CO)ncn1 (configuration not stated),5,0,0,-6,.,.
CCCCN1C(=O)C(=O)N(CC(=O)Nc2ccc(C)c(Cl)c2)C1=O,66*,0,0,4,-12,-5
C=C(C)CSc1nnc2n(-c3ccccc3C)c(=O)c3c4c(sc3n12)CCCC4,70*,0,0,5,-3,-3
CCN(CC)c1cccc(OC(=O)c2ccc([N+](=O)[O-])o2)c1,12,0,0,10,.,.
CC1=C(C(=O)OC2CCCC2)C(c2cccc3ccccc23)C2=C(CC(c3ccc(Cl)cc3)CC2=O)N1 (configuration not stated),-1,0,0,0,.,.
Cc1ccc(N(CCCCN2C(=O)c3ccccc3C2=O)C(=O)c2ccc([N+](=O)[O-])cc2)cc1,64*,-1,0,-2,5,15
COc1cc(NC(=O)c2cc([N+](=O)[O-])ccc2Cl)c(OC)cc1Cl,23,0,1,10,.,.
Clc1cccc(CN2CCN(CC3CC=CCC3)CC2)c1 (configuration not stated),32,1,0,-7,.,.
C(=N\c1nc2ccccc2s1)/Nc1nc2ccccc2s1,52*,-3,0,-3,12,16
COc1cc(/C=C2/N=C(c3cccc(Cl)c3Cl)OC2=O)cc(Br)c1OC(C)=O,80*,0,0,1,1,-3
CCCN(CCC)CCNC(=O)c1cn(-c2ccc(OC)cc2)c(=O)c2ccccc12,6,-1,0,4,.,.
N#Cc1ccc(OCC(O)CNCCCN2CCCC2=O)cc1 (configuration not stated),51*,-1,0,-3,-4,7
CCCCNC(=O)c1cc(-c2ccc(Br)cc2)on1,52*,-1,0,-8,1,3
CN1CCN(CC(=O)Nc2nc3ccccc3s2)CC1,51*,0,0,-15,7,14
Cc1sc(NC(=O)c2ccco2)c(C(c2cccnc2)N2CCOCC2)c1C (configuration not stated),12,-1,0,29,.,.
CC1(c2ccc([N+](=O)[O-])cc2)NC(=O)N(CC(=O)Nc2ccccc2C#N)C1=O (configuration not stated),14,0,0,0,.,.
SMILES,MITF inh,GPR151 activ,FBW7 activator,TEAD-YAP inh,MITF inh conf,AS interf ctr
CNC(=O)/C(=C\c1ccccc1)NC(=O)c1ccccc1,8,0,0,-10,.,.
CC(=O)NNC(=O)CSc1nnnn1-c1cccc(C(C)=O)c1,73*,2,0,4,4,16
Cc1ccc(CNC(=O)CCC2CCCN(S(=O)(=O)c3ccc(C)s3)C2)o1 (configuration not stated),16,-1,0,0,.,.
O=C(Nc1ccc2c(c1)C(=O)N(c1ccccc1)C2=O)c1ccccc1Cl,-7,-2,0,-7,.,.
CCOc1ccc(OCCCCN2CCNCC2)cc1,65*,0,0,-20,11,12
OC(CNCCN1CCOCC1)COc1ccccc1 (configuration not stated),75*,1,0,-6,4,2
CN(C)C(=O)CSc1ccc(Cl)cc1,21,-1,1,-6,.,.
CC(=O)c1ccc(NC(=O)CCOc2cccc(Br)c2)cc1,13,0,1,-3,.,.
COC(=O)C(C)NC(=O)C(Cc1c[nH]c2ccccc12)NC(C)=O (configuration not stated),2,0,1,5,.,.
C=CCc1cc(C)ccc1OCCNC(C)C,88*,0,0,10,-19,-3
O=C(NNC(=S)Nc1cccc([N+](=O)[O-])c1)c1ccccn1,115*,-1,-2,-12,116*,100*
COc1ccc(-c2nc(NC(C)=O)c3c(=O)oc4ccccc4c3n2)cc1,10,0,0,1,.,.
O=[N+]([O-])c1ccccc1CN1CCC(N2CCN(c3ccccc3)CC2)CC1,83*,0,0,2,2,5
CC(C)(C)C(=O)N1CCN(Cc2nc3ccccc3n2Cc2ccccc2)CC1,13,1,0,-25,.,.
Cc1ccc(NC(=O)CN2CCC(Cn3cnc4ccccc43)CC2)cc1Cl,70*,0,0,-5,12,13
CN1CCC(N(C)Cc2ccc(F)c(Br)c2)CC1,54*,-1,1,-12,18,17
Nc1ccc2oc(-c3cc(Cl)ccc3Cl)nc2c1,20,-1,1,22,.,.
COc1ccc(COCC(O)CNCCCN2CCOCC2)cc1OC (configuration not stated),54*,-1,0,9,-7,-2
NC(=O)c1ccccc1Nc1cc(NC(=O)Cc2ccc3c(c2)OCO3)ncc1F,0,2,0,21,.,.
CCN(CC)c1ccc(NC(=O)/C=C\c2ccccc2)cc1,9,-1,0,-27,.,.
O=C(COc1ccc(Cl)cc1)NC(=O)NCc1ccco1,-17,-1,0,8,.,.
CCOc1cc(CN2CCN(Cc3ccc(SC)cc3)CC2)ccc1OC,54*,-1,0,25,0,3
COC(=O)NC(=C(Cl)Cl)S(=O)(=O)c1ccc(C)cc1,11,1,0,-11,.,.
